The campaign covered roughly 380,000 compounds. About 4,000 (1.1%) were called active. About 3% were inconclusive and are not listed. The call rests on the fitted dose curve; in most records, active means well fitted activation curve with a large enough effect; inconclusive means small, poorly fitted or top-dose-only effect; inactive means no such curve, though single readings can be large or run the other way. Shown is part of a subset that was picked to be rich in actives.
test: qHTS Assay to Identify Small Molecule Activators of BRCA1 Expression; details: MCF7-BRCA1-FFLuc reporter, luminescence, 48 h; series mostly up to 46.1 µM; activation: at the top concentration; further: nearly all actives have a fitted effect of over 80% in size
Excerpt: Functionally, BRCA1 has been implicated in a wide array of cellular activities, including DNA damage repair, cell-cycle checkpoint control, growth inhibition, apoptosis, transcriptional regulation, chromatin remodeling, protein ubiquitylation, and mammary stem cell self-renewal and differentiation. Reduction in BRCA1 levels is associated with an increase in tumor growth and resistance to anti-estrogenic agents, such as tamoxifen, while an increase in BRCA1 expression leads to cell growth arrest and apoptosis. […] The frequent loss of BRCA1 expression in invasive breast cancers in the absence of somatic mutation has been attributed to numerous mechanisms, including hypermethylation of the BRCA1 promoter, exaggerated ubiquitylation of BRCA1 protein, and improper intracellular localization. […] Basal-like breast cancers (BLBCs) are associated with an aggressive clinical course, resistance to chemotherapy, and typically lack expression of estrogen receptor (ER), progesterone receptor (PR), and epidermal growth factor receptor 2 (HER2). BLBCs account for 10-17% of all breast cancers, have few therapeutic options, and are considered the biggest unmet need in the treatment of breast cancer. Conversely, tumors which maintain expression of functional BRCA1 are almost uniformly luminal type cancers, and are accordingly associated with more indolent clinical courses, responsiveness to endocrine therapies, and improved survival.
As such, it is possible that an increase in BRCA1 expression would enable cellular differentiation and restore tumor suppressor function, resulting in delayed tumor growth and less aggressive, more treatable breast cancers. The long term goal of this proposal is to develop a novel prevention or therapeutic agent for breast cancer patients. To accomplish this goal, the overall objective of this proposal is to access the resources provided by the NIH Molecular Libraries Roadmap Initiative and the Molecular Libraries Probe Production Centers Network (MLPCN) to discover and develop new chemical activator probes that will increase BRCA1 expression and function.
NIH Molecular Libraries Probe Production Network [MLPCN]
NIH Chemical Genomics Center [NCGC]
PI Name: Lisa Harlan-Williams, University of Kansas Medical Center
5microl of MCF7-BRCA1-FFLuc cell suspension (400 cells/microl in phenol-red free MEM) are dispensed into Greiner white solid bottom 1536-well assay plates, yielding a final well density of 2000 cells/well. Plates are incubated for 2 hours at 37 degrees C in 5% humidified CO2 to allow cell attachment. Compounds are then transferred via Kalypsys pin tool equipped with 1536-pin array (10nl slotted pins, V&P Scientific, San Diego, CA). The plates are then incubated at 37 degrees C in 5% humidified CO2 for 48 hours. The NCGC in-house luciferase substrate reagent, Buglite, is then added (2.5microl) and plates incubated for 15 minutes, before being transferred to a ViewLux high-throughput CCD imager (PerkinElmer) wherein single end-point measurements of luminescence are acquired using a clear filter. The positive control compound, genistein, will be pinned into dedicated control columns on each plate, including a 16-point 1:3 titration in duplicate, as well as a 10microM maximum activation control, allowing for the normalization of screening activity. DMSO will be pinned into a separate column as a negative control.
All screening operations will be performed on a fully integrated robotic system (Kalypsys, San Diego, CA) containing one RX-130 and two RX-90 anthropomorphic robotic arms (Staubli, Duncan, SC). Library plates will be screened starting from the lowest and proceeding to the highest concentration. Vehicle-only plates, with DMSO being pin-transferred to columns 5-48, will be inserted uniformly at the beginning and the end of each library in order to monitor and record any shifts in the background, which can be affected by reagent dispensers or loss in enzyme activity over time. […]
Potency means the concentration at half of the fitted maximal effect.

| Structure (SMILES) | activation | Potency |
| --- | --- | --- |
| CC1=C(C(=O)OCc2ccc(C)cc2)C(c2c(Cl)cccc2Cl)CC(=O)N1 (stereo not given) | 13% (inactive) | – |
| Cc1cc(Cl)ccc1OCCCC(=O)NCc1ccccn1 | -1.52% (inactive) | – |
| COc1cccc(C(O)Cc2nc3ccccc3n2C)c1OC (stereo not given) | 43% (inactive) | – |
| CCn1c(CNC(=O)C23CC4CC(CC(C4)C2)C3)nnc1SCC(=O)Nc1ccc(OC)cc1 | 22% (inactive) | – |
| COc1cc(CN(C(=O)c2ccccc2Br)c2ccccn2)cc(OC)c1OC | 2.76% (inactive) | – |
| COc1ccc(CNc2nc(-c3ccc(Cl)cc3)nn2C(=O)c2ccccc2)cc1 | 0.489% (inactive) | – |
| CSCCNC(=O)c1ccc2nc(Cc3ccccc3F)oc2c1 | – | 12.6 µM (active) |
| CCCCOc1ccc(C(=O)Nc2cccc(-c3nc4ccccc4o3)c2C)cc1 | -3.11% (inactive) | – |
| O=C(NCc1ccccc1Cl)C1CCCO1 (stereo not given) | 11.4% (inactive) | – |
| CC(=O)c1cccc(NC(=O)c2nc(-c3ccccc3)n(-c3cccc(C)c3)n2)c1 | -0.252% (inactive) | – |
| COc1ccc(N2C(=O)CSC23C(=O)N(Cc2cccc(F)c2)c2ccccc23)cc1Cl (stereo not given) | -50.1% (inactive) | – |
| COC(=O)[C@@H](NC(=O)NCc1cccc(OC)c1)C(C)C | 4.02% (inactive) | – |
| ClC/C=C/C[n+]1ccccc1Cl | 29.9% (inactive) | – |
| COc1ccccc1N1CCN(c2ncnc3onc(-c4ccc(F)cc4)c23)CC1 | -0.976% (inactive) | – |
| Cc1cccc(NC(=O)COc2ccc(Br)cc2C)n1 | -19.3% (inactive) | – |
| Nc1nonc1C(=O)NCCc1ccccc1 | 4.5% (inactive) | – |
| Cc1ccccc1CCNC(=O)C1CCN(c2nc3ccccc3nc2C(F)(F)F)CC1 | 11% (inactive) | – |
| Cc1cccc(OCCSc2nc3ccccc3n2CC(=O)N2CCCCC2)c1C | -0.0666% (inactive) | – |
| N#Cc1ccc(C2N=C(c3ccccc3)NO2)cc1 (stereo not given) | – | 2.51 µM (active) |
| CCN(CC)S(=O)(=O)c1ccc(-c2cn3ccc(C)cc3n2)cc1 | – | 3.55 µM (active) |
| COc1cc2[nH]c(=O)n(Cc3ccc(C(=O)NCc4ccc(C)cc4)cc3)c(=O)c2cc1OC | 0% (inactive) | – |
| COc1ccc(S(=O)(=O)N(C)C)cc1NC(=O)COC(=O)c1n[nH]c2ccccc12 | -5.05% (inactive) | – |
| CN(C)CCN(C(=O)C1=COCCO1)c1nc2ccc(Cl)cc2s1 | – | 12.6 µM (active) |
| CCCNC(=O)c1ccc(Cn2c(SCC(N)=O)nc3ccccc3c2=O)cc1 | -8.15% (inactive) | – |
| O=C(/C=C/c1ccc(Cl)cc1Cl)NCc1ccco1 | – | 11.2 µM (active) |
| COCCCN1C(=O)c2ccc(C(=O)Nc3ccc(OC)cc3OC)cc2C1=O | -22.3% (inactive) | – |
| O=C(Nc1ccc2c(c1)OCCO2)C1CCCC1 | 51.4% (inactive) | – |
| Cc1ccc(NC(=O)Nc2cccnc2)cc1 | – | 12.6 µM (active) |
| C[C@H](NC(=O)NCCc1ccccc1)C(=O)O | -23.9% (inactive) | – |
| Cc1cccc(-c2noc(CCC(=O)NC3CCCC3)n2)c1 | 11.6% (inactive) | – |

Source: PubChem BioAssay AID624202 (National Center for Advancing Translational Sciences (NCATS), 2012)
